Screening results: PubChem, National Center for Advancing Translational Sciences (NCATS)
PTHR1 agonist = activates the human parathyroid hormone receptor PTHR1; Potency, µM (titrated, usually from 115 µM), most hits filed as activators; HEK293 GP2 PTHR1 cells, GloSensor cAMP luminescence, 1 h; Q03431; 0.075% of 410,000 active; also: nearly all actives have a fitted effect of over 55% in size
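HEK-293-derived GP2 cells expressing PTHR1 and a GloSensor cAMP reporter, 3,000/well, plated overnight, given luciferin plus IBMX (each 0.5 mM as added) for 1 h at 37 °C, then compound for 1 h at 37 °C. Luminescence was read after 15 min at room temperature.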
a7 integrin act = activators of alpha7 integrin expression for muscular dystrophy | AID 624291 | 0.064% of 350,000 active | Potency, µM (titrated, usually from 38.3 µM), actives largely listed as activators | alpha7betagal myoblasts, beta-gal FDG fluorescence, 48 h; also: nearly all actives have a fitted effect of over 60% in size
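Alpha7betagal+/- myoblasts (passage 13) were plated 16-24 hr, then exposed to compounds (1:260 dilution of DMSO stock) for 48 hours at 37C. After MPER lysis, β-galactosidase reporter activity was read as FDG fluorescence (ex 480/em 540) after 30 minutes.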
D3 antag = blocks the human D3 dopamine receptor; 2.5% of 360,000 active; AID 652054; max response, negative = inhibition, %; D3R cells, DiscoveRx beta-arrestin luminescence, antagonist mode; hits give low values; P35462; in the data active = max response below about -50%; inconclusive = no clear call, values can overlap the other calls
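Cells plated overnight at 1500 cells/well, then exposed to library compounds with dopamine controls for 90 minutes at 37 degrees C. DiscoveRx reagent added for 30–60 minutes at room temperature; luminescence read, quantitative HTS format.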
D3 ag = activates the human D3 dopamine receptor | P35462 | D3R DiscoveRx beta-arrestin cells, luminescence, 90 min | max activation, % | 0.58% of 410,000 active; in the data active = max activation above about 30%
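Agonist-mode cell screen: cells plated at 1500/well and incubated overnight at 37 °C, then exposed to library compounds for 90 min at 37 °C. Detection reagent was added for 30–60 min at room temperature, and luminescence was read.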
MBNL1-CUG inh = blocks human MBNL1 binding to CUG repeat RNA; TR-FRET MBNL1-His/biotin-(CUG)12 binding, 665/545 ratio; Potency, µM (titrated, usually from 57.5 µM), most hits filed as inhibitors; AID 2675; Q9NR56; 0.036% of 280,000 active; active = well fitted inhibition curve with a large enough effect in the signal ratio, with a control signal flat, not every such curve was filed as active; inconclusive = small, poorly fitted or top-dose-only effect, or effect the other way, or a change in a side signal; inactive = no such curve, though single readings can be large or run the other way; the % refers to the signal ratio
Target sequence (Q9NR56 whole entry, looked up): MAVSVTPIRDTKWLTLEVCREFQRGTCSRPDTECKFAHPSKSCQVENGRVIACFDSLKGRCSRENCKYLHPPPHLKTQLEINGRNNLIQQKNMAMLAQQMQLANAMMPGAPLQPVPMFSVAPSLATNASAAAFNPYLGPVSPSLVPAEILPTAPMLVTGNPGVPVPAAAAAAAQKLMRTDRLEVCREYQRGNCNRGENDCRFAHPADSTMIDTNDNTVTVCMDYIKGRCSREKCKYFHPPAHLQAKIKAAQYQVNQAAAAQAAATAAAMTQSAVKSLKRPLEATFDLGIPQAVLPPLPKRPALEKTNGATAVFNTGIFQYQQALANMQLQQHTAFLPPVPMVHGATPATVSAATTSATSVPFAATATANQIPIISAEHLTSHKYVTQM
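TR-FRET readout: Ex 340 nm, 665/545 nm emission ratio, normalized to buffer-only (basal) and MBNL1-(CUG)12 controls. Complex of MBNL1-His with Biotin-(CUG)12, compounds 92 nM–58 uM, incubated 60 min at room temperature.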
CBFb RUNX1 block = inhibitors of human CBF-beta and RUNX1 interaction. Q01196+Q13951. AlphaScreen CBFb-His/RUNX1-biotin binding, biochemical. Potency, µM (highest dose often 59.8 µM), usual class: inhibitors. 230,000 tested, under 10 active
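Compounds were screened at multiple concentrations against a preformed CBF-beta(His)/RUNX1(biotin) complex (30 nM of each) for 15 min at room temperature, followed by 90 min with nickel and streptavidin beads and AlphaScreen reading.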
A number is an active result; - = inactive; ? = inconclusive; . = no result shown; ! = repeats disagree; [ ] = remark or other dose. The list is not random: actives were taken first. Their share in the collection is about 2.8%. Unless noted, calls follow the shape of the dose curve; as a rule, active = well fitted curve in the direction sought with a large enough effect; inconclusive = small, poorly fitted or top-dose-only effect, or another doubt; inactive = no such curve, though single readings can be large; an effect the other way counts as inactive or inconclusive.

SMILES	PTHR1 agonist	a7 integrin act	D3 antag	D3 ag	MBNL1-CUG inh	CBFb RUNX1 block
COc1c(C=O)cc2c3c1CCCN3CCC2	-	-	-	-	-	.
NC[C@@H]1CC[C@@H](N)[C@@H](O[C@H]2[C@H](O)[C@@H](O[C@H]3O[C@H](CO)[C@@H](O)[C@H](N)[C@H]3O)[C@H](N)C[C@@H]2N)O1	.	.	.	-	.	.
CC1CCN(CCCNC(=O)c2ccc(CS(=O)(=O)Cc3ccccc3F)o2)CC1	-	-	-	-	-	-
NC(=O)CC(NC(=O)Cc1ccc(Br)cc1)c1ccc(N2CCC(Cc3ccccc3)CC2)c([N+](=O)[O-])c1 (stereo not drawn)	-	-	-97.2	-	-	-
Cc1ccccc1NC(=S)C1=C(O)c2sccc2N(C)S1(=O)=O	-	-	-87.9	-	-	-
N#CC1=C(N)C(C#N)(C#N)[C@H](c2cccnc2)[C@H]2CN(C(=O)OCc3ccccc3)CC=C12	-	-	?	-	-	-
Cc1ccc(NN2C(=O)C=C(c3ccc(Cl)cc3)C2=O)cc1	-	-	-53	-	-	-
CC(=O)/C(C(=N)N1CCN(C(c2ccccc2)c2ccccc2)CC1)=C(\C)O	-	-	?	-	-	-
CN(C)C(=O)Nc1ccccc1	-	-	-	-	-	-
O=C1c2ccccc2NC(c2ccc3c(c2)OCO3)N1O (stereo not drawn)	-	-	-57.3	-	-	-
CCn1c(C(=O)NCc2ccccc2C)cc2oc3ccccc3c21	-	.	.	49.1	.	.
O=C(NCc1cc(C(F)(F)F)ccc1Cl)c1cccc2c1C(=O)c1ccc(N3CCC(Cc4ccccc4)CC3)cc1S2(=O)=O	-	-	-	47	.	.
CC(C)Cc1nn2c(=O)cc(COC(=O)c3ccc(NC(=O)C4CCCCC4)cc3)nc2s1	-	.	.	-	.	.
O=c1c(CN2CCN(c3ccccn3)CC2)coc2ccccc12	-	-	-	-	-	-
O=C(COC(=O)c1ccc2c(c1[N+](=O)[O-])C(=O)c1ccccc1C2=O)NC1CC1	-	-	-64	-	?	-
Cc1cc(C(=O)COC(=O)c2ccc(O)cc2O)c(C)n1-c1ccccc1	-	-	-	-	.	.
Cc1cc2oc(=O)cc(Cn3ncc(Cl)c(Cl)c3=O)c2cc1Cl	-	-	-77	-	-	-
Cc1ccc(NC(=O)Cc2nc(COC(=O)Cc3cccc(C(F)(F)F)c3)cs2)cc1	-	-	-	-	.	.
Cc1cccc(N2CCN(C(=O)C3CCN(c4ncnc5c4nc4n5CCCCC4)CC3)CC2)c1C	-	-	-	-	-	.
O=c1c2ccccc2ncn1CCCSc1ccccc1	-	-	-54	-	-	-
COc1cccc(/C=N/NC(=O)c2cc(-c3cccn3C)n[nH]2)c1	?	-	-51	-	-	-
COc1ccc(OCCSc2ncccn2)cc1	-	-[7.66 µM]	-	-	-	-
CCOc1cc(CN2CCN(c3cccc(C(F)(F)F)c3)CC2)ccc1OC	-	-	-89	-	-	-
COc1ccc(CN2CCC(CNC(=O)NC3CCCCC3)CC2)cc1	-	-	-54	-	-	-
O=C(NCCCN1CCN(c2ccccc2F)CC1)Nc1ccc(F)cc1	-	-	?	-	-	-
SMILES	PTHR1 agonist	a7 integrin act	D3 antag	D3 ag	MBNL1-CUG inh	CBFb RUNX1 block
CC(C)C(=O)NC1CC(=O)N(c2ccc3c(c2)OCCO3)C1 (stereo not drawn)	?	.	.	-	.	.
CCO[C@@H]1O[C@H](C(COCc2ccccc2)OCc2ccccc2)[C@H](OCc2ccccc2)[C@H]1O (stereo partly drawn)	.	.	.	-	.	.
COc1ccccc1-c1nnc(NC(C)=O)s1	-	-	-88	-	-	-
COc1ccc(CCN(C)C/C=C/c2ccccc2[N+](=O)[O-])cc1OC	-	-	-60	-	?	.
CC1(C)CC(=O)C(C=Nc2ccccc2Sc2ccccc2)=C(O)C1	-	-	-54	-	-	-
O=C(c1ccccc1F)N1CCCc2ccccc21	-	?	-	-	-	.
COc1ccc(-n2c(C)cc(C(=O)COC(=O)c3ccc(O)cc3O)c2C)cc1	-	-	-	44	.	.
CC(=O)c1ccc(OCC(O)CN2CCN(Cc3ccc4c(c3)OCO4)CC2)cc1 (stereo not drawn)	-	-	-51!	-	?	-
O=C(CSc1nnc2c(n1)[nH]c1ccc(F)cc12)N1CCOCC1	-	-	-	-	-	-
O=C(NCc1cc(Cl)cc(Cl)c1)c1ccc2sc([C@H]3C[C@H](O)[C@@H](CO)O3)nc2c1	-	.	-	-	.	.
CO[C@@H]1CN(C)C(=O)c2cc(NC(=O)NC3CCCCC3)ccc2OC[C@@H](C)N(CC2CCOCC2)C[C@@H]1C	-	.	-60	-	.	.
COCCn1c(C)cc(C(=O)CSc2cc(C)c3ccc(OC)cc3n2)c1C	-	-	-	-	-	-
CCc1nnc(NS(=O)(=O)c2ccc(NC(=S)NC(=O)/C=C/c3ccc(OC)cc3)cc2)s1	-	-	-73	-	-	-
Cc1cc2c(cc1C)NC(c1c(C)n(C)n(-c3ccccc3)c1=O)C1=C(CC(C)(C)CC1=O)N2 (stereo not drawn)	-	-	-92.9	-	?	-
N/C(=N\OC(=O)COc1cc(Cl)c(Cl)cc1Cl)c1ccncc1	-	11µM	-	-	-	-
O=C(NCc1ccccc1)c1nc(S(=O)(=O)Cc2ccc(F)cc2)ncc1Cl	-	.	.	-	.	.
CCC(=O)N1CCc2cc(S(=O)(=O)NC(C(=O)NCc3ccccc3)C(C)C)ccc21 (stereo not drawn)	-	-	-76.8	-	-	-
CC(C)CCn1nnnc1C(c1ccccc1)N1CCC(C(N)=O)CC1 (stereo not drawn)	-	-	-	-	-	-
O=c1cc(CSc2ccccc2)[nH]c(=S)[nH]1	-	-	-95	-	-	-
CN(N)C(=S)Nc1ccc(F)cc1	-	-	-	37.1	-	-
Cc1cccc(NC(=O)CNC(=O)CSc2nc(N)cc(N)n2)c1C	-	-	-	-	.	.
Cc1ccc(C(=O)c2c3ccc(N)cc3nn2CCC(N)=O)cc1	-	-	-73	-	-	.
N#CCSc1nc(-c2ccccc2)nc2ccccc12	-	-	-	-	-	.
CCc1cccc(C)c1NC(=O)c1ccc(CN2CCc3ccccc3C2)cc1	-	-	-72	-	-	-
CCCCN(C)S(=O)(=O)c1ccc(C(=O)Nc2nnc(CSC)o2)cc1	-	-	-97.6	-	-	-
